Screens as filed in PubChem BioAssay.
hERG WT inh: KCNH2 (human, wildtype) channel inhibition | Q12809 | AID 720551 | U2OS, BacMam KCNH2, thallium flux FluxOr; hits give low values | 340,000 tested, 0.37% active | activity change, % at 1.84 µM;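 active = maximum activity change below -70%; inconclusive = maximum activity change between -70% and -50%; inactive = maximum activity change above -50%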; also: % is scaled to controls: 0 for no effect and ±100 for the full control effect
Target sequence (Q12809 whole entry, looked up): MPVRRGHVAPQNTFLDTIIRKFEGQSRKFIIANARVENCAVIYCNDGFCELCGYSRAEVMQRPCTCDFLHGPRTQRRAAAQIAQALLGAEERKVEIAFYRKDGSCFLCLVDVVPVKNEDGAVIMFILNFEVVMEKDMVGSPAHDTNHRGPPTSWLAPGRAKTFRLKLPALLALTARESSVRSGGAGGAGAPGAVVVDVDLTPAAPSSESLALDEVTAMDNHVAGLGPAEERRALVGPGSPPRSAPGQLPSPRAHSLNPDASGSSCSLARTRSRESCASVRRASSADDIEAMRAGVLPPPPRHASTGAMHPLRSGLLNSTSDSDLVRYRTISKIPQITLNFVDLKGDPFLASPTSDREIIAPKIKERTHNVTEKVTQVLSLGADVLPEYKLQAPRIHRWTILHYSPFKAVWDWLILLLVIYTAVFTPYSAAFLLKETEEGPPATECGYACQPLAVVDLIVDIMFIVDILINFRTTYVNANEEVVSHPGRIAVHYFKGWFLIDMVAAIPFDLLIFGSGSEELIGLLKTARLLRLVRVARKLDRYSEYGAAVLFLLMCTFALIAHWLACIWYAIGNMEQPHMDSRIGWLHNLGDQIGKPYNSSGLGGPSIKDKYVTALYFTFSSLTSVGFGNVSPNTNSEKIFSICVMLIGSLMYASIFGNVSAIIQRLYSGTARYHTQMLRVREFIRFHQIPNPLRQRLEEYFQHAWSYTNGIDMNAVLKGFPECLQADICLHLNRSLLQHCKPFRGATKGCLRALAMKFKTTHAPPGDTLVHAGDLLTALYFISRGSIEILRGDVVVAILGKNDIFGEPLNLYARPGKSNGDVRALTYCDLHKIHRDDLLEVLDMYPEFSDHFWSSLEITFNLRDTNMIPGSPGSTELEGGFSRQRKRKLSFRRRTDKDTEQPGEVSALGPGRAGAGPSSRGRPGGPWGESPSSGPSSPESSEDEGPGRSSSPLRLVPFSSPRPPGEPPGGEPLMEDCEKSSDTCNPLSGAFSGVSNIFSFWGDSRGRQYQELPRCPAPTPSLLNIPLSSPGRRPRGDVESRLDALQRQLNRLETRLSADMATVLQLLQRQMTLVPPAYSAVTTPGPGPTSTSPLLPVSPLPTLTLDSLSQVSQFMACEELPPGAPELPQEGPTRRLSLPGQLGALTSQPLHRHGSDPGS
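U2OS cells were transduced with wild-type KCNH2 virus (2.03 x 10^8 / mL) for 4 h at room temperature, then cultured overnight at 37 C. Thallium flux was read with FluxOr dye. Rate constants were normalized to DMSO controls.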
ClpP mod: qHTS Assay for Activators of ClpP | AID 651965, 2013 | purified B. subtilis ClpP, FRET peptide cleavage, 20 min | 340,000 tested, 1.9% active | Potency, µM (series often up to 57.5 µM), inactives show at the highest dose activity change, negative = active; active = well fitted falling curve with a large enough effect; inconclusive = small, poorly fitted or top-dose-only effect; inactive = no such curve, though single readings can be large or run the other way; also: potency is read from the fitted curve at half-maximal effect; the source files actives as falling curves though it sought activators and does not explain the sign; nearly all actives have a fitted effect of over 65% in size
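FRET quenching reversal measured ClpP activation: 10 microg/mL B. subtilis ClpP at pH 8 with the FRET-FV decapeptide, read at 430 nm after 320 nm excitation. The 20-min minus 0-min signal was scaled between DMSO/no-enzyme wells and ADEP (5.8 microM final).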
LDHA block: inhibitors of human lactate dehydrogenase A; AID 1347041; purified LDHA, NADH/diaphorase-resazurin fluorescence; hits give low values; activity change, % (values are at about 110 or 230 µM); 480,000 tested, 0.15% active; in the data active = activity change below about -30%; inconclusive = mostly about -25% to -30%;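 also: plate controls were DMSO wells for no effect and wells without enzyme for full effect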
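Resorufin fluorescence (ex540/em590), read at 0 and 20 min after diaphorase/resazurin addition, reports the NADH left after a 5 min room-temperature reaction of 2 nM human LDH5 with 0.06 mM NADH and 0.2 mM pyruvate.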
KCNH2 3.1 inh: inhibitors of human KCNH2 3.1 potassium channel isoform. U2OS KCNH2 3.1, thallium flux FluxOr; hits give low values. activity change, % (tested at about 1.8 µM). 340,000 tested, 0.95% active. AID 720553;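 active = maximum activity change below -70%; inconclusive = maximum activity change from -70% to -50%; inactive = maximum activity change above -50%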;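 also: thallium influx rate constant from kinetic fluorescence after stimulation buffer; % is scaled to controls: 0 for no effect and ±100 for the full control effect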
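Steps: virus added to U2OS suspension (4 h, RT, dark); medium with 10% FBS added, cells plated, 37 C overnight; FluxOr/Red40 loading buffer 45 min RT; stimulation buffer, 2 min kinetic read; rate constant normalized.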
12-LOX inh: blocks human arachidonate 12S-lipoxygenase. P18054. purified 12hLO, xylenol orange hydroperoxide absorbance. Potency, µM (highest dose often 108 µM), without a hit: top-dose activity change, negative = inhibition, actives largely listed as inhibitors. 580,000 tested, 1.1% active. AID 1671190; active = well fitted inhibition curve with a large enough effect; inconclusive = small, poorly fitted or top-dose-only effect, or another doubt; inactive = no such curve, though single readings can be large or run the other way; also: potency is read from the fitted curve at half-maximal effect; % is scaled to controls: 0 for no effect and ±100 for the full control effect
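Purified human 12hLO (150 nM final) in 25 mM Hepes, 0.01% Triton X-100, pH 7.0 was preincubated 15 min at room temperature with compound. Then 40 uM arachidonic acid was added, 30 min. Hydroperoxide was read by Fe-XO absorbance ratio 573/405 nm.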
Chronic BCR inh: chronic active BCR signaling inhibition; 340,000 tested, 0.05% active; ABC-DLBCL IkBa-CBG/CBR reporter, luminescence ratio, 4 h; Potency, µM (top dose mostly 46.1 µM), without a hit: at the highest dose activity change, negative = inhibition, hits mostly inhibitors; active = well fitted inhibition curve with a large enough effect in the signal ratio, with a control signal flat, not every such curve was filed as active; inconclusive = small, poorly fitted or top-dose-only effect, or effect the other way, or a change in a side signal; the % refers to the signal ratio;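 also: potency is read from the fitted curve at half-maximal effect; plate controls were basal doxycycline-induced cells for no effect and cells given 10 µM MG132 for full effect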
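Concentration-response series (up to 46 uM) were applied to TMD8 dual-reporter cells for 4 h at 37C with doxycycline. Green/red ratio, after filter-overlap correction, defined %Activity; red signal alone was normalised to basal cells and zero luminescence.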
* hit, by the source's call; ? = inconclusive; . = no result shown; [ ] = dose if it differs, or a comment. Compounds with a hit are over-represented: about 3% of the library has one in this group of screens.

SMILES	hERG WT inh	ClpP mod	LDHA block	KCNH2 3.1 inh	12-LOX inh	Chronic BCR inh
N#Cc1ccc(-c2ccc(OCC(=O)NCCc3ccccc3)cc2)cc1	-4	32µM*	2	-15	12%	?
COc1ccc(CCC(=O)N2c3ccccc3N=C(c3ccc4c(c3)OCO4)C2C(=O)NCc2ccccc2)cc1 (stereo not given)	.	32µM*	-2	.	-21%	.
COc1ccc(/C=N/Nc2nnc(-c3ccccc3)c(=O)[nH]2)cc1	25	25µM*	-3	-3	18%	?
Cc1cccc(C)c1OCC(O)CN1CCN(c2ccccn2)CC1 (stereo not given)	1	-9%	1	-8	-17%	-3%
CN(Cc1ccccc1)S(=O)(=O)c1ccc(-c2nc(C#N)c(NCc3cccnc3)o2)cc1	.	.	7	.	-15%	.
Cc1ccc(S(=O)(=O)N(CC(=O)O)Cc2ccc(Cl)cc2Cl)cc1	.	.	-5	.	-21%	.
COc1cccc2sc(NNC(=O)C3=COCCO3)nc12	-2	35µM*	3	-6	2%	?
Cc1nn2c(c1-c1cccnc1N1CCOCC1)N(CC1CC1)CCC2	.	.	.	.	10µM*	.
Fc1ccc(/C=N/Nc2c(Cl)cc(Cl)cc2Cl)c(F)c1	.	.	2	.	40µM*	.
Cc1cc(C)cc(C(=O)NC(=S)Nc2ccc(Cc3ccncc3)cc2)c1	3	-2%	-9	-11	45µM*	?
Cc1nc(SCC(=O)N2CCOCC2)c2c(C)c(C)sc2n1	-16	.	2	4	-1%	6%
N#CC1=C(N)Oc2cc(O)ccc2C1c1ccc(OCc2ccc(Br)cc2)cc1 (stereo not given)	.	.	4	.	?	.
COc1ccc(NC(=O)CC2C(=O)N(c3ccc(OC)cc3)C(=O)N2C(C)C)cc1 (stereo not given)	-30	0%	-7	-82*	-11%	?
Cc1ccc(/C=[N+](\[O-])c2ccccc2)cc1	.	.	11	.	?	.
CN(C)CCN1CCN(C2CN(Cc3cn(Cc4cccc(Cl)c4)nn3)S(=O)(=O)C2)CC1 (stereo not given)	.	0%	8	.	7.9µM*	.
CCCOC(=O)c1cccc(Nc2nc(C(=O)OCC)nc3ccccc23)c1	.	-22%	1	.	-8%	.
CCOc1ccccc1NC(=O)C(=O)c1c[nH]c2c(CC)cccc12	.	.	-36*	.	?	.
Cc1nc2ccc(NC(=O)CC3CCCC3)cc2s1	.	.	3	.	?	.
c1ccc2[nH]c(-c3cscn3)nc2c1	2	-19%	-10	-16	0%	?
COc1ccc2[nH]c(CO)cc2c1	.	.	16	.	25µM*	.
O=C(CSc1nc2ccccc2c(=O)n1CCn1cc(Cl)cn1)Nc1ccc(F)c(Cl)c1	.	.	22	.	58%	.
N=C(N)c1ccc(COC2CCCCC2)cc1	.	.	6	.	-10%	.
Cc1cc(NC(=O)CSc2ccc3nnc(-c4ccc(Cl)cc4)n3n2)no1	-6	-17%	-5	0	?	3%
CCOC(=O)CCSc1nc(C)c2cc(OC)ccc2n1	-29	25µM*	3	-8	9%	0%
N/C(=N\OC(=O)COc1ccccc1Cl)c1ccccn1	5	14µM*	-7	2	15%	?
SMILES	hERG WT inh	ClpP mod	LDHA block	KCNH2 3.1 inh	12-LOX inh	Chronic BCR inh
COc1ccc2oc(C(=O)OCC(=O)N3CCCC(C)C3)c(C)c2c1 (stereo not given)	0	14µM*	-1	9	11%	?
CCCn1c(SCC(N)=O)nc2c1c(=O)[nH]c(=O)n2C	.	.	14	.	26%	.
N#Cc1c(NC(=O)CSc2ncnc3ccccc23)sc2c1CCC2	.	.	4	.	?	.
COc1ccc(CN(C)Cc2cc(=O)oc3ccc(C)cc23)cc1	.	.	2	.	5%	.
O=C(Nc1cccc(-c2csc(Nc3ccc(Cl)cc3)n2)c1)c1cccc(C(F)(F)F)c1	0	-7%	-14	-78*	?	14%
FC(F)C(F)(F)Oc1cccc(Nc2nccn3c(-c4cc(C(F)(F)F)cc(C(F)(F)F)c4)cnc23)c1	.	5%	-21	.	12%	.
